Experimental findings from PubChem BioAssay (NCATS) are described below.

Calls of active or inactive are those of the source. The rule behind the calls is not given here.
Potency is the fitted concentration of half-maximal effect.

The experiment is described as follows: Immunotoxin (HA22) sensitization/mitigation study. Vehicle arm (PBS) (AID 1159510). The note with it: cancer cells viability with PBS vehicle (HA22 study); series mostly up to 46.1 µM; viability (% of control): at the top concentration.
On to `C[C@@H]1CN(CC(=O)Nc2ccc3c(c2)Cc2cccc(-c4cc(=O)cc(N5CCOCC5)o4)c2S3)C[C@H](C)O1`, for which the Potency is 16.6 µM (active). Same read-out and setting: then `Cc1cccc(Nc2nc(N[C@@H]3CCCC[C@H]3N)ncc2C(N)=O)c1`, with 18.7 µM (active). With `CCCCn1c(=O)n(Cc2ccccc2F)c(=O)c2[nH]c(Cc3ccc(NC(C)=O)cc3)nc21`, the “viability (% of control)” value is 93.3% (inactive).
